# From PubChem BioAssay AID504834 (National Center for Advancing Translational Sciences (NCATS), 2011)
# Screen size: about 320,000 compounds; about 22,000 (6.9%) were called active. Roughly 27% stayed inconclusive and do not appear here. The entries come from a sample that favours actives as a whole. Unmarked numbers belong to inactive results. Calls come from the whole dose curve; as a rule, active = well fitted inhibition curve with a large enough effect; inconclusive = small, poorly fitted or top-dose-only effect, or another doubt; inactive = no such curve, though single readings can be large or run the other way.
# Test: Primary qHTS for delayed death inhibitors of the malarial parasite plastid, 96 hour incubation
# Conditions: P. falciparum luciferase reporter growth; series mostly up to 28.7 µM; activity change, negative = inhibition: at the top concentration
# Summary of the method: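 Two-generation exposure (96 h) targets delayed-death phenotype. Reporter parasites carrying integrated firefly luciferase, in red cells at 2% hematocrit and 0.05% parasitemia final, kept at 37 C, 5% CO2; luminescence loss indicates inhibition.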
# % is set by controls: 0 for no effect and ±100 for the full control effect; potency is the fitted concentration of half-maximal effect.
Structure (SMILES),"activity change, negative = inhibition [%]",Potency
CN(CC(=O)NCCN1CCOCC1)S(=O)(=O)c1ccc(F)cc1,20.1,–
Cc1cccc(C(=O)N2CCN(S(=O)(=O)N3CCCCC3)CC2)c1,30.2,–
CCn1cc(CN2CCC(C(=O)Nc3cccc(-c4cccc(Cl)c4)c3)CC2)cn1,26.2,–
Oc1ccc2ccccc2c1N=Nc1nccs1,–,9.28 µM (active)
Cc1cc(C)c(-c2csc(NC(=O)CCCc3nc4ccccc4c(=O)[nH]3)n2)c(C)c1,–,0.329 µM (active)
Cc1cccc(N2C(=O)C3C(c4ccccc4)OC4(C(=O)c5ccccc5C4=O)C3C2=O)c1 (configuration not stated),1.05,–
O=C1CCN(CCc2ccccc2)CCN1CCOc1ccccc1,9.44,–
COc1ccc(CCC(C)N2CCc3ccccc3C2)cc1 (configuration not stated),1.99,–
O=C1/C(=C/c2ccc(F)cc2)SC(=S)N1CCCC(=O)N1CCCCC1CCO (configuration not stated),–,6.57 µM (active)
Cc1cc([N+](=O)[O-])c(-c2ccc(/C=N/n3cnnc3)o2)cc1Cl,7.67,–
COc1ccc(CNC(=O)[C@H](Cc2c[nH]c3ccccc23)NC(C)=O)cc1OC,24.8,–
Cc1cc(C)c(C(=O)CSc2nc(C)cc(=O)[nH]2)c(C)c1,19.3,–
CCCn1nnc2sc3c(c2c1=O)CCC(C)C3 (configuration not stated),–,11.7 µM (active)
COc1ccc(NC(=O)C(CC(C)C)NC(=O)C2CCC(C)CC2)cc1 (configuration not stated),-1.4,–
COc1ccc(OC)c(C2C3=C(N=c4s/c(=C\c5cccc(O)c5)c(=O)n42)c2ccccc2CC3)c1 (configuration not stated),–,2.08 µM (active)
CCn1c(SCC(=O)NC2CC2)nnc1-c1ccncc1,30.7,–
Cc1cccc(N2CCN(c3ccc(C(N)=O)cc3[N+](=O)[O-])CC2)c1C,23.7,–
CCOc1ccccc1N1CCN(C(=O)c2ccc3[nH]c(C)c(C)c3c2)CC1,0,–
O=C(CCN1C(=O)[C@H]2CC=CC[C@H]2C1=O)NCc1nc(-c2ccccc2)no1,-14.7,–
COC(=O)c1ccc(COC(=O)c2c(C)nn(Cc3ccccc3Cl)c2Cl)o1,-79.4,–
O=C(NCCCN1CCOCC1)c1cc(-c2cccc(O)c2)on1,-0.648,–
CC1CCN(C(=O)c2ccc3c(c2)NC(=O)CN3)CC1,29.3,–
COc1ccc(-n2ncc3c(N4CCCc5ccccc54)ncnc32)cc1,–,13.1 µM (active)

Structure (SMILES),"activity change, negative = inhibition [%]",Potency
CC(NC(=O)CSc1nc2c(cc1C#N)CN(C)CC2)c1ccccc1 (configuration not stated),58.3,–
O=C(NCc1ccco1)c1cnn2c(C(F)(F)F)cc(-c3ccco3)nc12,–,1.65 µM (active)
CCOC(=O)c1c(-c2ccc(C)cc2)csc1/N=C(\C)C1=C(O)c2ccccc2C1=O,-6.18,–
C=C(C)Cn1c(N2CCCC2)nc2c1c(=O)[nH]c(=O)n2C,12.6,–
COc1ccc(NC(=O)CN(C)C(=O)/C=C/c2cn(Cc3ccccc3)nc2-c2cccnc2)cc1,–,9.28 µM (active)
CC(=O)N1CCN(C(=O)Nc2cccc(C(F)(F)F)c2)CC1,-7.32,–
O=C(c1ccccc1F)N1CCN(S(=O)(=O)c2ccc(Br)cc2)CC1,-20,–
O=[N+]([O-])c1ccc(N2CCN(c3ccc(F)cc3)CC2)cn1,-10.5,–
Cc1cccc(OCC(=O)NC2CC(C)(C)NC(C)(C)C2)c1,6.25,–
CC(NC(=O)c1ccc(S(=O)(=O)Nc2ccccc2)cc1)c1ccc(S(N)(=O)=O)cc1 (configuration not stated),-27.8,–
CC(=O)c1cccc(NC(=O)C2CCCN(S(=O)(=O)c3cccc4nonc34)C2)c1 (configuration not stated),5.63,–
COc1ccc(OCCC(=O)c2ccc(OC)cc2)cc1,28.2,–
COc1ccc(C(=O)n2nc(C)c(Br)c2C)cc1OC,-23.3,–
Cc1ccc2c(c1)N(CC(=O)NCCc1ccc(Cl)cc1)C(=O)c1cccnc1O2,–,10.4 µM (active)
N#Cc1c(-c2ccc(F)cc2)nc(-c2ccccc2)[nH]c1=O,6.5,–
Cc1nn(-c2ccccn2)c2c1C(c1ccncc1)C1=C(CC(C)(C)CC1=O)N2 (configuration not stated),–,5.86 µM (active)
CCCCn1c(N)c(N2CCOCC2)c(=O)n(CC(=O)NCCc2ccccc2)c1=O,15.5,–
CCOc1ccc(NC(=S)N2CCC(N(C)CC3CCCO3)CC2)cc1 (configuration not stated),–,11.7 µM (active)
COc1ccc(CCNC(=O)C2CCCN(S(=O)(=O)c3ccc(OC)cc3)C2)cc1 (configuration not stated),17.3,–
COc1cc(CN2CCC(n3nccc3NC(=O)CCCc3ccccc3)CC2)ccc1O,15.5,–
CCn1cc(C(=O)NCC(=O)NC(C)(C)CO)c(=O)c2cc3c(cc21)OCO3,33.4,–
COc1cc(Cl)ccc1OCc1cc(C(=O)N2CC[C@@H]3CCCC[C@H]3C2)no1,-29.8,–
O=C(N/C(=C\c1ccc(O)cc1)C(=O)N1CCCCC1)c1ccccc1,0,–

Structure (SMILES),"activity change, negative = inhibition [%]",Potency
Cc1ccc(S(=O)(=O)N(C)c2ccc(OCC(=O)OCC(=O)N(CC#N)c3ccccc3)cc2)cc1,1.77,–
CCc1cccc(NC(=O)C2CCCN(S(=O)(=O)c3ccc4[nH]c(=O)ccc4c3)C2)c1 (configuration not stated),-7.69,–
COC(=O)COc1ccc(S(=O)(=O)N2CCOCC2)cc1,9.23,–
CN1CCN(NC(=O)Nc2ccc(Br)cc2)CC1,62,–
Cc1ccc(CN2CCN(c3ncccn3)CC2)c(C)c1,0,–
COc1ccc(/C=C/C(=O)Nc2ccc3c(c2)OCCO3)cc1OC,-3.91,–
CC(=O)Nc1cccc(Nc2nc(-c3cccs3)nc3ccccc23)c1,–,9.28 µM (active)
CCOCCCNC(=O)c1cc2c(=O)n3ccccc3nc2s1,–,10.4 µM (active)
COc1ccc2cc(C(=O)NCC3CCCO3)[nH]c2c1 (configuration not stated),102,–
COc1cc2nc(Cl)nc(NCCO)c2cc1OC,1.36,–
COc1ccccc1CNC(=O)Cn1cc2c(n1)CCCC2,8.68,–
COc1ccc(NC(=O)CSc2nc3ccccc3c(=O)n2C)cc1,–,1.85 µM (active)
Cn1c(=O)[nH]c(=O)c2c1nc(N(CCO)Cc1ccccc1)n2Cc1ccccc1Cl,14.3,–
COc1ccc(/C=C2\SC(=S)N(CCC(=O)Nc3cccc(C(=O)O)c3)C2=O)cc1OC,-1.21,–
COC(=O)CNC(=O)c1ccccc1F,9.78,–
Cc1nn(Cc2ccccc2)c(C)c1NS(=O)(=O)c1ccccc1,–,10.4 µM (active)
NC(=O)c1oc2ccccc2c1NC(=O)CS(=O)(=O)c1ccccc1,6.28,–
Cc1ccc(NC(=S)NC2CCCC2)cc1,60.3,–
COc1ccc(C(CNC(=O)c2ccc(S(=O)(=O)Nc3ccccc3F)cc2)N(C)C)cc1 (configuration not stated),-20,–
CCn1c(SCC(=O)NC2=NCCS2)nnc1C(C)NC(=O)c1ccccc1F (configuration not stated),19.2,–
O=C(COC(=O)c1cccc(Cl)c1)NC1CCCCCCC1,-26.1,–
Cc1cccc(S(=O)(=O)CC(=O)Nc2nc(-c3ccccc3)cs2)c1,-14.2,–
COC(=O)C1(C)CC1(c1ccccc1)c1ccccc1 (configuration not stated),-11.4,–

Structure (SMILES),"activity change, negative = inhibition [%]",Potency
CCc1nnc(NC(=O)Cc2cccs2)s1,-22.2,–
O=C(Nc1ncccc1O)c1ccc(S(=O)(=O)N2CCCCCC2)cc1,–,5.22 µM (active)
COc1ccc(N(C)S(=O)(=O)c2cccc3nsnc23)cc1,24.7,–
O=C(Nc1ccc(Cl)cc1)Nc1nnc(/C=C/c2ccccc2)s1,–,13.1 µM (active)
O=C(O)C1CCCN1S(=O)(=O)c1ccc(Br)cc1 (configuration not stated),14,–
NC(=O)C1(C(N)=O)OC1c1ccc(Cl)cc1Cl (configuration not stated),8.12,–
O=C(Nc1ccccc1F)c1ccc(S(=O)(=O)N2CCCCCC2)cc1,1.93,–
O=C(NCCCN1CCCCCC1)c1ccc(N2CCCC2=O)cc1,–,2.33 µM (active)
COc1ccc(-n2ncc3c(SCC(=O)NNC(C)=O)ncnc32)cc1,39.1,–
Cc1ccc(C)c(NC(=O)COC(=O)Cn2c(C)csc2=O)c1,-25.6,–
NC(=O)COc1ccccc1C(=O)NC12CC3CC(CC(C3)C1)C2,27.2,–
CCOC(=O)c1cc(NC(=O)c2ccc(Cl)cc2)c(=O)oc1-c1ccccc1,0,–
CCOc1ccc(S(=O)(=O)Nc2ccc(S(=O)(=O)Nc3cc(OC)ccc3OC)cc2)cc1,-5.22,–
O=C(CCn1c(SCC(=O)c2ccccc2)nc2ccccc2c1=O)NCc1ccc(F)cc1,0,–
Cn1c2ccccc2c(=O)c2c(=O)n(Cc3ccco3)c(COc3ccccc3)nc21,–,7.38 µM (active)
Cc1cccc(C)c1NC(=O)NC1=CCCN1C,-17.3,–
O=C(CSC1=NS(=O)(=O)c2cc(F)ccc2N1)Nc1ccccc1F,60.3,–
S=C(NCc1ccco1)Nc1ccc2c(c1)OCCO2,-0.369,–
Cc1c2cnn(-c3ccccc3)c(=O)c2c(C)n1CCCC(=O)N1CCN(C)CC1,–,13.1 µM (active)
CCc1ccc(C(=O)NC(=S)Nc2ccccc2N2CCOCC2)cc1,17,–
CSCC[C@H](NC(=O)N1CCn2c1nc1ccccc12)C(=O)NC1CCCCC1,-11.6,–
CC1CCN(S(=O)(=O)c2ccc(S(=O)(=O)NCc3ccco3)cc2)CC1,-27.6,–
O=C(OCC(=O)N1CCOCC1)c1ccc2ccccc2c1,35.2,–
